We go through 39 compounds from ChEMBL document CHEMBL4513146, “CO-ADD screening of Karazin Kharkiv National University (Ukraine) compounds”.

Potency and affinity values are given separately.

This assay has as its system Candida albicans. The following applies: Concentration 32 ug.mL-1; ASSAY_TEST Inhibition of Fungal Growth; detection method Absorption (OD530).
One may read the Inhibition as the change of the read-out against control, counted positive when it falls. Consider `CCc1ccccc1Sc1nccn2c(=O)n(CC(=O)Nc3ccc(C)cc3)nc12`, for which the Inhibition worked out at 39.33%.

Take `Cc1ccc(Nc2cc(C)n3c(=O)n(CCOc4ccc(F)cc4)nc3n2)cc1`: the Inhibition was found to be 2.38%. For the compound `COc1ccc(OC)c(NC(=O)Cn2nc3c(SCc4ccc(Cl)cc4)nccn3c2=O)c1`, the Inhibition is on record as 23.62%. For the compound `COc1cccc(-n2ccn3c(SCC(=O)Nc4ccc(F)cc4F)nnc3c2=O)c1`, the Inhibition is on record as 4.17%.

On to `COc1ccccc1Cn1c(=O)c2sccc2n2c(=O)n(Cc3cccc(C)c3)nc12`, for which the Inhibition came to 1.33%. Then `CSc1ccc(-c2noc(Cn3nc4ccc(-c5ccccc5)nn4c3=O)n2)cc1`, with 17.1%.

In the case of `O=C(Cn1nc2ccc(C(=O)NCc3ccccc3)cn2c1=O)Nc1ccc2c(c1)OCO2`, the Inhibition is on record as 3.87%. Turning to `Cc1ccc(-c2noc(Cn3nc4ccc(-c5ccccc5)nn4c3=O)n2)cc1`, the Inhibition worked out at 8.52%. Then `O=C(Cn1nc2c(N3CCOCC3)nc3ccccc3n2c1=O)NCc1ccccc1Cl`, with 6.61%. For `O=C(CSc1nnc2c3cc(-c4ccccc4)nn3ccn12)NCc1ccccc1Cl`, the Inhibition is recorded as 0.55%.

For `COc1ccc(NC(=O)c2ccc3nn(CC(=O)Nc4ccc(C)c(F)c4)c(=O)n3c2)cc1`, the Inhibition is 10.47%. On to `Cc1cccc(Oc2nccn3c(=O)n(CC(=O)NCCCc4ccccc4)nc23)c1C`, for which the Inhibition came to 0.59%. On to `Cc1ccc(NC(=O)Cn2nc3ccc(SC(C)C)nn3c2=O)c(C)c1`, for which the Inhibition came out at 2.8%. For `Cc1ccc(-c2ccc3nn(CC(=O)Nc4ccc(Cl)cc4)c(=O)n3n2)cc1C`, the Inhibition was 0.13%. The value for `Cc1ccc(Oc2nccn3c(=O)n(CC(=O)Nc4ccc(Br)cc4F)nc23)cc1` was 2.18%.

`COc1cccc(Oc2nccn3c(=O)n(CC(=O)NCc4ccc(SC)cc4)nc23)c1`: the Inhibition is listed as 2.58%. In the case of `CCc1nnc2c(S(=O)(=O)N(Cc3cccc(F)c3)c3ccc(F)cc3)cccn12`, the Inhibition amounted to 1.06%. `Cc1nnc2c(SCC(=O)Nc3cccc(Br)c3)nc3ccccc3n12`: the Inhibition is 5.04%. Consider `CCCCc1ccc(NC(=O)Cn2nc3c(Sc4ccccc4CC)nccn3c2=O)cc1`, for which the Inhibition worked out at 24.82%.

In the case of `CCCNC(=O)Cn1nc2cc(C)nc(Nc3cc(C)cc(C)c3)n2c1=O`, the Inhibition was 5.03%.

`COc1cccc(Oc2nccn3c(=O)n(CC(=O)Nc4cc(F)ccc4F)nc23)c1`: the Inhibition was determined as 5.06%.

With `COc1ccc(Cl)cc1NC(=O)CSc1nnc2c(=O)n(-c3ccccc3)ccn12`, the Inhibition is 3.46%. As to `Cc1ccc(-n2ccn3c(SCC(=O)Nc4ccc5c(c4)OCCO5)nnc3c2=O)cc1C`, the Inhibition is reported as 0.14%. For `Cc1ccc(Cl)cc1NC(=O)CSc1nc2ccccc2n2c(C)nnc12`, the Inhibition is 5.91%. Then `Cc1ccc(C)c(NC(=O)Cn2nc3c(SCc4ccc(Cl)cc4)nccn3c2=O)c1`, with 3.07%; and `O=S(=O)(c1ccc2nncn2c1)N(Cc1ccccc1F)c1cccc(F)c1`, with 2.89%.

As to `CC(C)CCNC(=O)Cn1nc2n(CC(C)C)c(=O)c3sccc3n2c1=O`, the Inhibition is given as -0.63%. On to `Cc1ccc(NC(=O)Cn2nc3cc(C)nc(Nc4ccc(F)cc4)n3c2=O)cc1`, for which the Inhibition was determined as 3.22%. As to `COc1cccc(CN(c2cc(C)cc(C)c2)S(=O)(=O)c2cccn3c(C)nnc23)c1`, the Inhibition stood at 1.08%. On to `Cc1ccc(S(=O)(=O)Nc2ccc3nnc(-c4ccccc4)n3n2)cc1C`, for which the Inhibition was determined as 0.52%.

As for `CC(C)(C)OC(=O)CN(c1ccc2c(c1)OCCO2)S(=O)(=O)c1ccc2nncn2c1`, the Inhibition was 1.39%. Regarding `CCOC(=O)c1ccc(NC(=O)Cn2nc3c4cc(-c5ccc(C)c(C)c5)nn4ccn3c2=O)cc1`, the Inhibition was 1.14%. As for `CCC(Sc1nnc2c(=O)n(-c3cccc(OC)c3)ccn12)C(=O)Nc1ccccc1C` (centres undefined), the Inhibition worked out at 0.82%. The value for `O=C(Cn1nc2c(Sc3cccc(F)c3)nccn2c1=O)N1CCN(c2ccccc2)CC1` was 0.68%; that for `Cc1nnc2ccc(S(=O)(=O)N(Cc3cccc(F)c3)c3cc(F)cc(F)c3)cn12` was -1.03%; that for `Cc1cc(C)c(NC(=O)Cn2nc3c4cc(-c5ccc(C)c(C)c5)nn4ccn3c2=O)c(C)c1` was -0.89%. Then `CCCCc1ccc(NC(=O)Cn2nc3ccc(-c4ccc(C)c(C)c4)nn3c2=O)cc1`, with 1.02%; and `COc1ccc(C)cc1NC(=O)Cn1nc2ccc(SCc3ccc(Cl)cc3)nn2c1=O`, with 31.09%. `Cc1nnc2c(=O)n(CC(=O)Nc3ccc(F)cc3F)c3ccccc3n12`: the Inhibition is given as -0.68%.
